# Measured values as given in PubChem BioAssay AID652104 (National Center for Advancing Translational Sciences (NCATS), 2013).
# The campaign covered roughly 410,000 compounds. About 7,200 (1.8%) were called active. Another 7% or so got no clear call; they are omitted. What follows is part of a selection rich in actives, with near analogues and random picks from the rest. Values without a mark were called inactive. Calls follow the shape of the dose curve; as a rule, active = well fitted activation curve with a large enough effect; inconclusive = small, poorly fitted or top-dose-only effect, or another doubt; inactive = no such curve, though single readings can be large or run the other way.
# Test: qHTS of TDP-43 Inhibitors; also: nearly all actives have a fitted effect of over 50% in size; as to growth rescue (activation): % of control where 0% means no effect
# Details: TDP-43 expressing yeast growth rescue, BacTiter-Glo, 24 h; series mostly up to 46.1 µM; growth rescue (activation): at the top concentration
# Summary of the method: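 Luminescence from BacTiter-Glo reports growth of TDP-43-expressing yeast after 24 hr at 30 deg C with compound. Cells were raffinose-pregrown to mid-log, then seeded in galactose medium at OD600=0.02.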
# Potency is read from the fitted curve at half-maximal effect.
SMILES,Potency,growth rescue (activation)
COC(=O)c1ccc(Sc2ccc(F)cc2)c(N)c1,–,3.11%
Cc1ccccc1Nc1nc(N)nc(COC(=O)CCC(=O)c2ccc(F)cc2)n1,–,4.71%
COc1cccc(C(c2c(O)cc(C)n(Cc3ccco3)c2=O)N2CCN(c3ccccc3)CC2)c1 (centres undefined),–,16.2%
COc1cc(NC(=O)c2cc(-c3ccc(F)cc3OC(C)C)n[nH]2)cc(OC)c1OC,28.2 µM (active),–
Cc1ccc(/C=N/NC(=O)Cn2ccc(C(F)(F)F)n2)o1,–,-13.1%
COc1ccc(OCCCn2c(C3CC(=O)N(c4ccc(F)cc4)C3)nc3ccccc32)cc1 (centres undefined),–,28.2%
COc1ccc(-c2csc(-c3cccs3)n2)cc1OC,11.2 µM (active),–
CCOC(=O)c1c(C)oc2ccc(N(C(=O)c3ccncc3)S(=O)(=O)c3ccc(CC)cc3)cc12,–,19.9%
COC(=O)c1cc(NC(=O)CCS(=O)(=O)c2cc(Br)cc3c2N(C(=O)C2CC2)CC3)cc(C(=O)OC)c1,–,11.2%
Cc1cc(NC(=O)c2cc(-c3cccs3)on2)nn1Cc1ccc(Cl)cc1,–,-13.4%
O=C(Nc1ccccc1N1CCCCC1)c1cccc(F)c1,12.6 µM (active),–
CCOc1ccc(N(CC)S(=O)(=O)N2CCCC(C(=O)Nc3ccc(C(C)=O)cc3)C2)cc1 (centres undefined),–,2.83%
CCCCCC(=O)Nc1ccc(-c2cn3cccnc3n2)cc1,–,-7.99%
CCn1c(C(=O)Nc2cc(Cl)ccc2C)cc2sc(Cl)cc21,–,5.74%
Nc1ccccc1Sc1cc(Cl)nnc1Cl,12.6 µM (active),–
COc1ccc(Br)cc1C1CC(=O)Nc2c1c(C)nn2-c1nc(C)cc(C)n1 (centres undefined),–,10.5% [at 9.22 µM]
Cc1ccc(S(=O)(=O)N(Cc2nc(-c3ccc(Cl)cc3)no2)C2CCCCC2)cc1,–,7.13%
O=C1C=C(c2cccc(Br)c2)C[C@@H](c2ccc(F)cc2)C1,20 µM (active),–
C=CCn1c(-c2ccc3[nH]c(C)c(C)c3c2)n[nH]c1=S,–,4.8%
O=C(N/N=C\c1ccc(-c2ccc(Cl)c(Cl)c2)o1)C(=O)N1CCCC1,–,14.6%
CCCCc1ccc(NC(=O)NCc2cccnc2)cc1,–,6.28%
CCn1cc2nc(SCc3ccccc3Cl)n(CCc3ccccc3)c(=O)c2n1,–,-12%
CCS(=O)(=O)N1CCN(C(=O)c2cccs2)CC1,–,3.6%
C/C(Cc1ccccc1)=N\NC(=O)CNC(=O)c1ccc2c(c1)OCCO2,–,5.25%
Cc1cccc(Cn2c(=O)n(CCC(=O)NCCc3ccc(Cl)cc3)c(=O)c3sccc32)c1,–,-5.44%

SMILES,Potency,growth rescue (activation)
Cc1ccc(CCNC(=O)C2CCN(c3nnc(-n4cccc4CNc4ccc(C)cc4)s3)CC2)cc1,–,19.8%
Cc1nc(NC(=O)C2CCCCC2)sc1C,12.6 µM (active),–
COc1ccc(-c2ccc(C(=O)NCCN3CCOCC3)c3occc23)c(C)c1,–,-17.6%
N#C/C(=C\c1ccccc1F)c1nc2ccccc2c(=O)[nH]1,–,3.78%
Cc1ccc(CN2C(=O)SC(Nc3ccccc3)C2=O)cc1 (centres undefined),–,12.3%
CC(C)c1ccc(C2CC(=O)N3CN(C4CCCCC4)CSC3=C2C#N)cc1 (centres undefined),–,-0.958%
CCc1cc2c(cc3c(=O)n(CC(=O)NCCc4ccc(OC)c(OC)c4)ncn32)s1,–,7.79%
O=C(Nc1ccc(OC(F)(F)F)cc1)c1cc2c(=O)n3ccccc3nc2s1,–,7.86%
CC1CCN(c2oc(-c3ccccc3F)nc2C#N)CC1,15.8 µM (active),–
Cc1ccc(C)c(NC(=O)C2CCCN(S(=O)(=O)c3cn(C)cn3)C2)c1 (centres undefined),–,16.4%
O=C1OC(C(=O)Nc2cccc(Br)c2)Cc2ccccc21 (centres undefined),–,6.1%
Cc1ccccc1C(CC(=O)c1cccs1)C(C#N)C#N (centres undefined),17.8 µM (active),–
COC(=O)CSc1ncnc2c1cnn2-c1ccc(C)cc1C,17.8 µM (active),–
COc1ccc(CNC(=O)c2cc3c(-c4ccccc4F)nn(C)c3s2)c(OC)c1,–,19.5%
Cc1c(NC(=O)Cc2ccccc2)cccc1-c1nc2cccnc2s1,–,22.3%
COc1ccc(C2=NN(C(=O)CSc3nnnn3C)C(c3ccco3)C2)cc1 (centres undefined),–,12.1%
Oc1ccc(-c2nncn2-c2ccccc2)cc1,–,7.88%
O=C(Nc1cc(C(F)(F)F)ccc1Cl)c1nc2ccccc2nc1N1CCCCC1,–,23.3%
O=C(Nc1ccccc1Br)c1cc(CN2CCCC2)on1,–,-6.37%
O=C(OCC(=O)N1CCOCC1)c1ccc2ccccc2c1,–,17.2%
COc1ccccc1C1C(C(=O)N2CCCCC2)=C(C)Nc2nc3ccccc3n21 (centres undefined),–,15.8%
O=C(Nc1ccc(S(=O)(=O)Nc2ncccn2)cc1)C12CC3CC(CC(C3)C1)C2,–,-29.9%
N#CCSc1nn(-c2ccc(F)cc2)c(=S)s1,15.8 µM (active),–
O=C(c1ccccc1)c1ccc2nc(N3CCCCC3)c3nncn3c2c1,20 µM (active),–
